These results are taken from PubChem BioAssay (NCI).

About 79,000 compounds went through this panel and 15% of them were active in at least one assay; those are over-represented in the sample as a whole. The source made the active and inactive calls. Rule as the data show it: active = growth inhibition above about 70%; inactive = the rest.

This assay in a line: NCI Yeast Anticancer Drug Screen. Data for the sgs1 mgt1 strain (AID 161).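 Also: 0% = growth of cultures given vehicle only.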 Particulars: S. cerevisiae sgs1 mgt1 strain, at 50.0 µM, active compounds read high. The method in brief:
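Compounds are added to genetically altered yeast, and growth is compared with cultures given vehicle alone to give percent inhibition.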
Turning to `CCN(/N=C1\CC2C=CCN(C2)C(=O)Cc2c1[nH]c1ccccc21)S(=O)(=O)c1ccc(C)cc1` (configuration not stated), the growth inhibition is 39.2% (inactive).

With `O=C(O)C1CCCCC1C(=O)O.[NH-]C1CCC1.[NH2-].[Pt+2]` (configuration not stated), the growth inhibition is 99.4% (active).

For `COC(=O)CCCN1C(=O)c2ccccc2C1=O`, the growth inhibition was -20.8% (inactive).

For the compound `COC(=O)N/N=C/c1ccc(NC(C)=O)cc1`, the growth inhibition is -13.8% (inactive).

Consider `O=C1c2cc(Cl)ccc2OCC1Cl` (configuration not stated), for which the growth inhibition is 14.6% (inactive).

Take `O=C1C(Cl)N(c2ccc(Cl)cc2Cl)C1c1c[nH]c2ccccc12` (configuration not stated): the growth inhibition is -16.7% (inactive).

In the case of `CCOC(=O)CNc1nnnn1C1OC(CO)C(O)C1O` (configuration not stated), the growth inhibition is -11.4% (inactive).

Regarding `Cc1cc(-c2ccccc2)c(C#N)c(=O)[nH]1`, the growth inhibition is -10.8% (inactive).

With `COc1ccc(C(=O)N/N=C/c2ccccc2)cc1`, the growth inhibition was -7.7% (inactive).

For the compound `CCCC=NCCCC`, the growth inhibition was -35.6% (inactive).

As to `CCOP(=O)(OCC)/C(C#N)=C\c1ccc(N(C)C)cc1`, the growth inhibition was 10.2% (inactive).

For `Nc1ccc(Cl)cc1[N+](=O)[O-]`, the growth inhibition was 12.2% (inactive).

`C[C@@]12C[C@@H](c3ccccc3O1)N1CCCSC1=N2`: the growth inhibition is 4.6% (inactive).

Regarding `c1ccc2c(C3CO3)c3ccc4ccccc4c3cc2c1` (configuration not stated), the growth inhibition was 99.5% (active).

Consider `Cc1cccc(C)c1NC(=O)C(=O)Cc1nc2ccccc2s1`, for which the growth inhibition is -9.25% (inactive).

With `CC(=O)[C@@]1(O)CC[C@H]2[C@@H]3C[C@H](C)C4=CC(=O)CC[C@]4(C)[C@H]3[C@@H](O)C[C@@]21C`, the growth inhibition was -19.1% (inactive).

Consider `C#[N+]CCOP(=O)(OCC1OC(n2cc(C)c(=O)[nH]c2=O)CC1N=[N+]=[N-])O[C@H]1CC[C@@]2(C)C(=CC[C@H]3[C@@H]4CC[C@H](C(C)CCCC(C)C)[C@@]4(C)CC[C@@H]32)C1` (some centres not stated), for which the growth inhibition was -24.6% (inactive).
